# ELG1 DNA repair: ELG1-dependent DNA repair inhibition. Potency, µM (top dose mostly 46.1 µM), for inactives: at the highest dose activity change, negative = inhibition, hits mostly inhibitors. 2.3% of 330,000 active. HEK293T ELG1-luciferase reporter, luminescence, 16 h; DNA damage induced by 5-fluorouridine; further: on the % scale 0 is the no-effect control and ±100 the full control effect; nearly all actives have a fitted effect of over 55% in size
#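 Step one: seed 2,000 cells per well. Step two: pin-transfer compound or DMSO alongside 5-fluorouridine. Step three: incubate 16 hr, 37 °C, 5% CO2. Step four: add ONE-Glo, wait 30 min, read luminescence.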
# KB-3-1 cytotox: kills parental KB-3-1 adenocarcinoma cells; KB-3-1 viability, CellTiter-Glo ATP luminescence, 72 h; Potency, µM (titrated, usually from 46.1 µM), usual class: cytotoxic; 1.4% of 400,000 active; AID 1347075; further: on the % scale 0 is the no-effect control and ±100 the full control effect; nearly all actives have a fitted effect of over 60% in size
#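 Screening of KB-3-1 cells (DMEM, 10% FBS, phenol-red free) ran from lowest to highest compound concentration; after 72 h at 37 °C viability was read luminescently and curves fitted.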
# KB-V1 cytotox: KB-V1 MDR subline cytotoxicity; KB-V1 MDR cells viability, CellTiter-Glo, 72 h; Potency, µM (doses to about 46.1 µM), actives largely listed as cytotoxic; 3.4% of 400,000 active; AID 1347076; further: on the % scale 0 is the no-effect control and ±100 the full control effect; nearly all actives have a fitted effect of over 60% in size
#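 Cytotoxicity toward P-gp-expressing KB-V1 cells was determined as loss of CellTiter-Glo luminescence after 72 h at 37 degrees C. Compounds were tested in quantitative HTS format across a concentration range, with curves fitted to normalized data.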
# MCF10A rerep: DNA re-replication induction in MCF 10a cells | Potency, µM (doses to about 46.1 µM), for the others: at the highest dose activity, positive = re-replication, most hits filed as activators | 2.9% of 350,000 active | AID 624296 | MCF 10A DNA re-replication, Hoechst nuclear intensity, 48 h; further: % of control where 0% means no effect; nearly all actives have a fitted effect of over 50% in size
# SW480 rerep: induces DNA re-replication in SW480 colon adenocarcinoma cells; Potency, µM (doses to about 46.1 µM), inactives show at the top dose re-replication activation, actives largely listed as activators; AID 624297; 1.8% of 340,000 active; SW480 DNA re-replication, Hoechst DNA content imaging, 48 h; further: % of control where 0% means no effect; nearly all actives have a fitted effect of over 55% in size
#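 Cells (250 per well) received 23 nL compound or DMSO by pin tool and were kept 48 hr at 37 C, 5% CO2. Nuclei were then stained with Hoechst for 40 min and scanned for DNA content.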
# * = called active by the depositor; i = inactive; ? = inconclusive; . = no result shown; ! = not confirmed by another sample. A selection: hits, their analogues and other compounds. The true share with any hit is near 8.1%. The call rests on the fitted dose curve; in most records, active means well fitted curve in the direction sought with a large enough effect; inconclusive means small, poorly fitted or top-dose-only effect, or another doubt; inactive means no such curve, though single readings can be large; an effect the other way counts as inactive or inconclusive. Potency means the concentration at half of the fitted maximal effect.
SMILES,ELG1 DNA repair,KB-3-1 cytotox,KB-V1 cytotox,MCF10A rerep,SW480 rerep
CCOc1cc(/C=N\NC(=O)Cc2ccccc2)ccc1OCC(=O)Nc1ccc(C)c(C)c1,?,?,?,15µM*,-1%
CCc1nnc(NS(=O)(=O)c2ccc(NC(=O)CCC(=O)OC)cc2)s1,-10%,i,i,0.58µM*,-17%
Cc1ccc(N(C)S(=O)(=O)c2cccc(C(=O)Nc3ccc(N4CCOCC4)cc3)c2)cc1,16µM*,?,?,18%,7%
CC1CCN(c2c(NCC3CCC(C(=O)NCCCc4ccccc4)CC3)c(=O)c2=O)CC1 (stereo not given),10µM*,i,i,?,?
COCc1c(Br)c(C)nc(OCC(=O)N/N=C/c2ccco2)c1C#N,11%,i,i,12%,-8%
NC1=NC(=O)/C(=C\c2cc([N+](=O)[O-])ccc2Cl)S1,8%,i,i,-1%,0.46µM*
Cc1c(C(=O)N(Cc2ccccc2F)C2CCS(=O)(=O)C2)oc2ccccc12 (stereo not given),.,i,i,.,.
Cn1ncc2c(O/N=C(\N)c3ccc(C(F)(F)F)cc3)ncnc21,?,?,?,?,7.3µM*
COc1cc(CNc2ncc(-c3ccc(Br)cc3)n2C)cc(OC)c1O,?,i,i,-4%,-12%
O=C(O)CSc1c(-c2ccccc2)c2cc(Cl)ccc2[nH]c1=O,10%,i,i,15%,0%
CSCCC(C(=O)Nc1c(C)cccc1C)N1CCN(c2ccc(C(F)(F)F)cn2)CC1 (stereo not given),.,i,i,.,.
O=C(/C(=C/c1ccccc1Cl)c1ccccc1)N1CCOCC1,-21%,i,23µM*,15%,0%
COc1cc(OC)c(/C=C/c2cc3c4ccccc4ccc3[n+](C)c2)c(OC)c1,.,8.2µM*,i,.,.
Cc1cccc(OCCSc2nnc(-c3ccoc3C)n2C)c1,-20%,i,18µM*,12%,-4%
Cc1ccc(C(=O)Nc2ccc(N3CCN(C(=O)c4ccco4)CC3)cc2)c(Cl)c1,18µM*,i,?,24%,23%
Cc1ccc(-n2nc(C)c3c(C)c(CCC(=O)Nc4ccc(CN5CCCC5)cc4)c(C)nc32)cc1,12%,i,i,26µM*,?
COc1ccccc1NC(=O)COc1ccc(-c2nn(C)c(=O)c3ccccc23)cc1,16µM*,?,18µM*!,15%,0%
CCCN1C(=O)C(=O)N(CC(=O)c2cc(C)n(C3CC3)c2C)C1=O,?,?,21µM*,4%,0%
CC(=O)Nc1ccc(N2CCN(C(=O)c3cccs3)CC2)cc1,8%,i,i,2%,11%
COc1ccccc1C(=O)NCC(=O)N/N=C/c1cc(Br)ccc1OC(=O)/C=C\c1ccco1,-24%,i,?,16µM*,?
O=C(N/N=C/c1c(-c2ccccc2)[nH]c2ccccc12)c1cccnc1,-12%,?,i,?,23µM*
Cn1c(Cc2ccccc2)nnc1SCC(=O)NCCc1ccccc1,0%,i,i,0.58µM*,-6%
NC(CSC(c1ccccc1)(c1ccccc1)c1ccccc1)C(=O)O (stereo not given),.,3.7µM*,?,6.5µM*,6.5µM*
Cc1ccc(-c2csc(=Nc3ccc(F)cc3)n2Cc2ccc3c(c2)OCO3)cc1C,.,i,i,.,.
Cc1ccc(S(=O)(=O)N(C)c2ccc(OCC(=O)Nc3nc4c(ccc5ccccc54)s3)cc2)cc1,-23%,i,4.1µM*,1%,-47%
SMILES,ELG1 DNA repair,KB-3-1 cytotox,KB-V1 cytotox,MCF10A rerep,SW480 rerep
C[N+]1(CC(=O)c2ccc(Oc3ccc(C(=O)C[N+]4(C)CCOCC4)cc3)cc2)CCOCC1,.,i,i,.,.
O=C(O)CN=C(Nc1cc(Cl)cc(Cl)c1)NC(c1ccccc1)c1ccccc1,.,i,i,.,.
Cc1cc(Cl)c(S(=O)(=O)N2CCSCC2)cc1OCC(=O)NC1CCCCC1,9.2µM*,?,3.7µM*,?,?
Cc1ccc(NC(=O)c2ccc(S(=O)(=O)N3CCC(C)CC3)cc2)nc1,-13%,26µM*,?,6%,-1%
O=C(Nc1ccc(N2CCN(C(=O)c3cccs3)CC2)cc1)c1ccc(F)cc1,18µM*,i,0.18µM*,0%,-11%
CN1CCN(C(=O)C2CCCCC2)CC1,.,.,.,1%,2%
O=C(Nc1ccc(NC(=O)c2ccccc2)c2ccccc12)c1ccccc1,.,i,i,.,.
CCN(CC(=O)Nc1ccc(NC(C)=O)cc1)C(=O)CCN1C(=O)C2CC=CCC2C1=O (stereo not given),-6%,i,i,-3%,4%
COc1ccc2c(CN3CCN(Cc4ccccc4)CC3)cc(=O)oc2c1,.,i,?,.,.
COc1ccc(CCN(C)C(=S)Nc2ccc(SC(F)F)cc2)cc1OC,?,i,?,?,?
COc1ccc(-c2nnc(SCc3nnc(-c4cccs4)o3)n2CC2CCCO2)cc1 (stereo not given),-15%,i,4.6µM*,-9%,-1%
O=C(CN1C2=NCCCN2c2ccccc21)c1ccc(Cl)cc1Cl,-5%,?,13µM*,11%,30%
CCc1cccc(C)c1NC(=O)Cn1c(=O)cc(C)c2c(C)nn(-c3cccc(F)c3)c21,.,i,i,.,.
CC1(C)C(=O)N(c2ccccc2)C1c1ccccc1O (stereo not given),?,?,i,7.3µM*,?
CCOCCc1nn2c(=O)cc(COC(=O)c3ccc(NC(=O)c4cccs4)cc3)nc2s1,.,i,i,.,.
CCOC(=O)C1(CCCc2ccccc2)CCN(C(=O)c2cnc(C)cn2)CC1,16µM*,i,i,4%,-1%
CCOc1ccc(NC(=O)C2CC(=O)NC(=Nc3ccc(Cl)c(Cl)c3)S2)cc1 (stereo not given),.,i,i,.,.
CCc1nc(Cl)c(C#N)c2c1CSC(C)(C)C2,-1%,i,i,0%,?
COc1cc(NC(=O)CC(C)S(=O)(=O)c2ccc3c(c2)NC(=O)CO3)cc(OC)c1OC (stereo not given),-4%,i,i,-2%,-12%
O=C(NC1CCCCCC1)c1cccc(COCC(F)(F)F)c1,?,i,23µM*,-2%,-4%
CCCOc1ccccc1/C=C1\SC(N2CCCCC2)=NC1=O,0%,7.3µM*,i,?,9%
CC(C)(C)c1cc(NS(=O)(=O)c2cccs2)no1,-1%,i,i,1%,-5%
